40 compounds from PubChem BioAssay (NCI) can be followed below.

This is part of a sample that, as a whole, favours compounds with a hit. Of some 83,000 tested, about 20% had one in any assay.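 Treatment: one concentration, 48 hours, 96-well format. Scoring: percent growth, with anything below 10 considered active.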 The source made the active and inactive calls.

The experiment concerns T-47D breast. The experiment can be described thus: NCI-60 one-dose screen, 48 h (100 = growth as untreated, 0 = no growth, -100 = all killed). The settings on record: 10 µM unless noted. The procedure: Growth inhibition of the T-47D human tumor cell line is measured as a screen for anti-cancer activity. Cells are grown in 96 well plates and exposed to the test compound for 48 hours. Compounds are tested at a single concentration, which is 10^-5 M for most compounds. The reported endpoint is percent growth (GI% or GIPRCNT), where numbers from 0 - 100% represent growth inhibition, and numbers from -100% - 0 represent cell death. For example, a value of 40 represents 60% growth inhibition. A value of 0 means no net growth occurred over the course of the experiment. A value of -40 indicates 40% of cells at the beginning of the experiment died by the end of the experiment. A value of -100 means all cells are dead at the end of the experiment.
NCI-60 Human Tumor Cell Lines Screen was performed using the standard one-dose NCI protocol, which is described in more detail at https://dtp.cancer.gov/discovery_development/nci-60/default.htm.
Compounds with GIPRCNT values below 10 were considered active. Activity score was based on GIPRCNT using the following formula: […]
Score is 0 for GIPRCNT values of 100 or above, 50 for GIPRCNT values of 0, and 100 for GIPRCNT values of -100.
In the case of `O=C(CC1Sc2ccccc2NC1=O)NNc1cccc(Cl)c1Cl` (stereo not given), the growth is 73% (inactive).

With `CCCCCCCCCCNCCSS(=O)(=O)O`, the growth was 88.7% (inactive).

With `COc1ccc(/C=C2/SC(=Nc3c(C)nn(-c4ccccc4)c3N)NC2=O)cc1`, the growth was 60.9% (inactive).

For `CC(=O)Nc1cc2c3c(cccc3c1)-c1ccccc1-2`, the growth is 75.4% (inactive).

On to `C[C@H]1O[C@@H](O[C@H]2[C@@H](O)C[C@H](O[C@H]3[C@@H](O)C[C@H](O[C@H]4CC[C@]5(C)C6C[C@@H](O)[C@]7(C)[C@@H](C8=CC(=O)OC8)CC[C@]7(O)C6CC[C@@H]5C4)O[C@@H]3C)O[C@@H]2C)C[C@H](O)[C@@H]1O` (stereo not given in full), for which the growth was -49.1% (active).

For the compound `Cc1[nH]ccc2cc3nc4ccccc4c3cc12`, the growth was 27.7% (inactive).

For `Cc1ccccc1NC(=O)N/C(N)=N/c1nc2ccccc2s1`, the growth was 61.1% (inactive).

Consider `CCNCCCn1c2c(c3ccc(F)cc3c1=O)C(=O)c1cc(OC)cnc1-2`, for which the growth was -10.8% (active).

With `CC(C)=CCCC(C)c1ccc(C)c2c1OCN(CC1CCNCC1)C2` (stereo not given), the growth was -94.4% (active).

Turning to `COc1ccc(OC)c2c1CCC1(C2)NC(=O)NC1=O` (stereo not given), the growth was 109% (inactive).

As for `COc1ccc(N2CCN(CC(=O)N3CCN(c4nnc(-c5ccccc5)c(-c5ccccc5)n4)CC3)CC2)cc1`, the growth was 20.1% (inactive).

For the compound `C/C=C(/C(=C/C)c1ccc(O)cc1)c1ccc(O)cc1`, the growth was 53.5% (inactive).

As to `CCn1cnc(C[C@H](NC(=O)[C@H](CCCCNC(=O)Nc2cc(C(F)(F)F)cc(C(F)(F)F)c2)NC(=O)Nc2cc(C(F)(F)F)cc(C(F)(F)F)c2)C(=O)OC)c1`, the growth is -62.8% [100 µM] (active).

As for `C[C@@H]1CN(c2nc3c(cc2F)c(=O)c(C(=O)O)cn3C(C)(C)C)C[C@H](C)N1`, the growth is 95.5% (inactive).

With `C=C1CCC2C3(C)COC(c4ccccc4)OC3CCC2(C)C1C/C=C1/C(=O)OCC1OC(C)=O` (stereo not given), the growth was 71.1% (inactive).

Consider `CCOC(=O)C(C(=O)OCC)C1CCCCC1`, for which the growth was 100% (inactive).

On to `C/C(=C\CCc1ccoc1)CC/C=C(\C)CCCNc1ccc(F)cc1`, for which the growth was 77.8% (inactive).

In the case of `COc1ccc(C2=NN(C(C)=O)C(c3c(C)nn(-c4ccccc4)c3N3CCOCC3)C2)cc1` (stereo not given), the growth is 93.3% (inactive).

Regarding `COc1c(Br)cc(C(c2cc(Br)c(OC)c(Br)c2)c2ccccc2C(=O)O)cc1Br`, the growth was 93.6% (inactive).

For the compound `O=C(N/N=C/c1cccc([N+](=O)[O-])c1)c1ccc(Br)o1`, the growth was 83.4% (inactive).

For the compound `c1ccc(COc2ccc(Nc3ncnc4c3cnn4-c3ccccc3)cc2)cc1`, the growth was 100% (inactive).

Take `COc1ccc(C2CC(c3ccc4c(c3)OCO4)=NN2C=O)cc1` (stereo not given): the growth is 99.2% (inactive).

`Nc1ccc(Oc2c(F)c(F)c(Oc3ccc(N)cc3)c(F)c2F)cc1`: the growth was 91.8% (inactive).

`O=C(c1ccc(N2CCOCC2)cc1[N+](=O)[O-])N1CCOCC1`: the growth is 102% (inactive).

For the compound `O=C(C(=O)N1CCOCC1)c1cn(CCCn2cc(C(=O)C(=O)N3CCOCC3)c3ccccc32)c2ccccc12`, the growth was 94.7% (inactive).

With `c1ccc(-c2nc(Nc3nccnn3)c3ccccc3n2)cc1`, the growth was 83.4% (inactive).

Take `CC1=C([Se]CC(OC(=O)[C@@H](CSSC(C)(C)C)NC(=O)C(C)(C)C)C(=O)NCCCCCC(=O)OCc2ccccc2)C(=O)c2ccccc2C1=O` (stereo not given in full): the growth is 17.9% (inactive).

Consider `N#CC1c2ccccc2C=CN1C(=O)N(c1ccccc1)c1ccccc1` (stereo not given), for which the growth is -1.33% (active).

Regarding `C=C1CC[C@@H]2[C@](C)(COC(C)=O)[C@H](OC(C)=O)CC[C@@]2(C)[C@@H]1CC(NCc1ccccc1)C1=CCOC1=O` (stereo not given in full), the growth is 14.2% (inactive).

In the case of `CCSc1nc(-c2ccc(F)cc2)c(C#N)c(=O)[nH]1`, the growth is 120% (inactive).

`CC(=O)N1N=C(c2ccc(Nc3ccnc4cc(Cl)ccc34)cc2)CC1c1ccc(Cl)cc1` (stereo not given): the growth was 25.5% (inactive).

As to `CC1CN(/N=C/c2ccc([N+](=O)[O-])o2)C(=N)O1` (stereo not given), the growth is 117% (inactive).

Take `O=C1OC(Oc2ccccc2)(c2ccccc2)c2ccccc21` (stereo not given): the growth is 100% (inactive).

With `CN(C)CCCNc1nn2c(=O)c3ccccc3nc2c2ccccc12`, the growth is 92.5% (inactive).

Turning to `N#Cc1ccccc1C#Cc1ccccc1C#Cc1ccc(OCCCCCCOc2ccc(C#Cc3ccccc3C#Cc3ccccc3C#N)cc2)cc1`, the growth is 93.4% (inactive).

For the compound `Fc1ccccc1C1c2ccccc2-c2nccn21` (stereo not given), the growth is 91.3% (inactive).

`COc1cccc(/C=N/Nc2nc3ccccc3s2)c1OC`: the growth is 67.5% (inactive).

As for `COc1ccc(OC)c(CCn2cncc2-c2c[nH]c3cc(Br)ccc23)c1`, the growth is 6.48% (active).

On to `Cc1cc(-c2ccccc2)cc(C)n1`, for which the growth is 114% (inactive).

Take `CCSc1ncc(Br)c(Sc2nc(N)nc3nc[nH]c23)n1`: the growth was 29.9% (inactive).
